Only some compounds are listed: those with a hit (about 3.8% of all), similar ones and a draw of the others.
ATXN2 expr inh = ATXN2 expression inhibition; AID 1745845; 360,000 compounds, 0.72% hits; Potency, µM (doses to about 57 µM), for inactives: at the top dose activity change, negative = inhibition, hits mostly inhibitors; HEK-293 ATXN2-luciferase reporter, luminescence, 24 h; note: % is set by controls: 0 for no effect and ±100 for the full control effect; nearly all actives have a fitted effect of over 55% in size
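qHTS (up to 57 uM final) was run with 24 h compound exposure of reporter cells at 37 °C. Each well was multiplexed: SteadyGlo luminescence measured ATXN2-luciferase expression after a fluorogenic Gly-Phe-AFC viability readout (25 uM final).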
TGFb inhibitor = inhibitors of TGF-b signaling; HepG2 CAGA-GFP TGF-b/SMAD3 reporter, GFP fluorescence, 18 h; TGF-beta stimulated, 500 pg/mL final; Potency, µM (highest dose often 46.1 µM), without a hit: at the highest dose activity, negative = inhibition, actives largely listed as inhibitors; 410,000 compounds, 1.2% hits; AID 588855; note: % is set by controls: 0 for no effect and ±100 for the full control effect; nearly all actives have a fitted effect of over 65% in size
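Per well, imaged GFP fluorescence of HEPG2 CAGA-GFP cells gives the signal; cells get compound, then TGF-beta (500 pg/mL final), 18 h at 37 degrees C; %Activity versus -TGF-beta and +DMSO controls.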
ATXN viability = viability counter-screen for ATXN expression inhibitors | S2 cells (HEK-293 line with an ATXN2-luciferase reporter) viability, CellTiter-Fluor protease fluorescence, 24 h | Potency, µM (titrated, usually from 56.7 µM), usual class: cytotoxic | 400,000 compounds, 0.49% hits; note: nearly all actives have a fitted effect of over 40% in size
HepG2 viability = HepG2 cytotoxicity, counter-screen for TGF-b inhibitors; Potency, µM (doses to about 46.1 µM), for inactives: top-dose activity change, negative = cytotoxicity, hits mostly cytotoxic; 410,000 compounds, 0.76% hits; AID 588856; HepG2 CAGA-GFP viability, ATP luminescence, 18 h
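HepG2 CAGA-GFP cells (1000/well, DMEM with 1% FBS) received compound, then TGF-beta at 500 pg/mL final, and were incubated 18 hours at 37 degrees C. Viability was read by CellTiter-Glo luminescence. Media-only wells were set as complete cell-killing and DMSO as no toxicity.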
A549 viability = kills or reduces viability of A549 cells in Nrf2 counter-screen. Potency, µM (top dose mostly 46 µM), for inactives: at the top dose activity change, negative = cytotoxicity, usual class: inhibitors. A549 ARE-Fluc cells, CellTiter-Fluor viability, 18-24 h. 390,000 compounds, 0.16% hits; note: % is set by controls: 0 for no effect and ±100 for the full control effect
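A549 ARE_Fluc cells in 5% FBS OPTI-MEM were exposed to compounds in concentration-response for 18-24 h at 37 deg C. Viability was read by CellTiter-Fluor fluorescence (Ex 405/Em 525) after 30 min, before the luciferase read.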
Nrf2 inh = blocks Nrf2 signaling; Potency, µM (titrated, usually from 46 µM), for the others: at the highest dose activity change, negative = inhibition, usual class: inhibitors; 360,000 compounds, 2.1% hits; A549 ARE-Fluc reporter, luciferase luminescence, 18-24 h; note: % is set by controls: 0 for no effect and ±100 for the full control effect; nearly all actives have a fitted effect of over 60% in size
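In this cell-based qHTS, ARE-driven firefly luciferase in A549 cells reports Nrf2 activity; the luminescent signal after BugLite lysis is the measured value, with a prior CellTiter-Fluor read for cell health.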
Numbers without * were called inactive; i = inactive; ? = inconclusive; · = no result given. Calls come from the whole dose curve; as a rule, active = well fitted curve in the direction sought with a large enough effect; inconclusive = small, poorly fitted or top-dose-only effect, or another doubt; inactive = no such curve, though single readings can be large; an effect the other way counts as inactive or inconclusive. Potency is the fitted concentration of half-maximal effect.

SMILES	ATXN2 expr inh	TGFb inhibitor	ATXN viability	HepG2 viability	A549 viability	Nrf2 inh
Cc1[nH]c2ccccc2c1/C=C/c1c(C)[nH]c2ccccc12	·	6.3µM*	·	-48%	·	·
CCn1cc(CNC(=O)c2ccc(OC3CCN(Cc4ccccn4)CC3)cc2)cn1	-27%	-15%	i	-13%	1%	12µM*
NS(=O)(=O)c1ccc(NC(=O)c2ccc(CNS(=O)(=O)c3cc(C(F)(F)F)ccc3Cl)cc2)cc1	·	-29%	i	-3%	-7%	?
C=CCN1c2ccc(Br)cc2C(=O)CS1(=O)=O	2%	?	i	-12%	-1%	6%
CC1Cc2cc(-c3csc(NC(=O)Cc4ccccc4)n3)ccc2N1S(C)(=O)=O (centres undefined)	?	?	?	-30%	-24%	15µM*
O=C1OC(CO)CN1Cc1ccccc1 (centres undefined)	5%	26%	i	26%	5%	-4%
O=C(O)c1cc(Nc2cc(Cl)c3nonc3c2[N+](=O)[O-])ccc1O	·	-26%	11µM*	-12%	?	-11%
Cc1ccc(S(=O)(=O)Nc2cc(S(=O)(=O)c3ccc(C)cc3)c(O)c3cccnc23)cc1	·	·	·	·	-2%	18%
CCC(C)Sc1cccc(-c2nc3ccc(C)cn3c2NCc2ccccc2)c1 (centres undefined)	?	10µM*	?	11µM*	?	?
O=C(CSc1nnc2scc(-c3ccccc3)n12)Nc1nsc(-c2ccccc2)n1	-38%	-20%	?	-7%	-25%	16µM*
CC1SC(=S)N(c2ccc(N(C)C)cc2)C1=O (centres undefined)	-21%	16µM*	i	-75%	5%	?
Fc1ccc(Nc2nc(Nc3ccc(F)cc3)nc(N3CCOCC3)n2)cc1	-28%	50%	i	-30%	?	15%
O=C(NCc1cccc(F)c1)c1ccc2nc(N3CCCCC3)sc2c1	30%	23%	i	6%	0%	?
CCOC(=O)Cn1cc(/C=C/[N+](=O)[O-])c2ccccc21	·	16µM*	·	-72%	-5%	-19%
O=C1c2ccc3c4c(ccc(c24)C(=O)N1c1cccc(O)c1)C(=O)N(c1cccc(O)c1)C3=O	·	4µM*	?	4.5µM*	1%	13%
Cc1ccc2nc(NC(=O)C3CCN(S(=O)(=O)c4cc([N+](=O)[O-])ccc4Cl)CC3)sc2c1	-37%	?	?	-24%	?	?
CCc1ccc(/C=C2/Sc3ccccc3N(CC(=O)NCCCN3CCOCC3)C2=O)cc1	·	?	?	18µM*	-3%	8%
CC(C)S(=O)(=O)c1oc(-c2ccc(F)cc2)nc1S(=O)(=O)c1ccccc1	·	1.4µM*	·	3.2µM*	?	?
CC(C)c1ccc(NC(=O)c2cc(S(=O)(=O)NCCC3=CCCCC3)ccc2F)cc1	?	?	?	13µM*	-16%	·
CCCCn1nc2cc(C(=O)NCc3cc(C(F)(F)F)cc(C(F)(F)F)c3)ccc2c1OCC	-4%	-13%	i	-27%	-6%	18µM*
O=C(CCc1ccccc1)NNC(=O)Nc1ccc(Cl)cc1	-28%	4%	i	-5%	-1%	-7%
